Compound activity: PubChem, National Center for Advancing Translational Sciences (NCATS)
In the library only some 21% were active in any assay of this set; here they are far more common.
Pf growth 96h: Primary qHTS for delayed death inhibitors of the malarial parasite plastid, 96 hour incubation. P. falciparum luciferase reporter growth, 96 h. AID 504834, 2011. 320,000 tested, 6.9% active. Potency, µM (top dose mostly 28.7 µM), inactives show at the highest dose activity change, negative = inhibition, actives largely listed as inhibitors; also: potency is read from the fitted curve at half-maximal effect; % is scaled to controls: 0 for no effect and ±100 for the full control effect
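P. falciparum expressing integrated firefly luciferase, in erythrocytes at 2% hematocrit, 0.05% parasitemia, incubated with compounds 96 h at 37 C, 5% CO2. Growth inhibition read as loss of luminescence; two-generation exposure targets delayed-death apicoplast inhibitors.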
Shiga toxin inh: A qHTS for Small Molecule Inhibitors of Shiga Toxin; Vero cells, Shiga toxin protein synthesis inhibition reporter; inhibition, % at 38.7 µM; 290,000 tested, 9.2% active; in the data active = inhibition mostly above about 28%, no sharp cut-off; inactive = mostly below about 43%; also: 0% is about no effect
CHX counter: Cycloheximide Counterscreen for Small Molecule Inhibitors of Shiga Toxin | max response, % | 300,000 tested, 12% active | cell reporter, cycloheximide protein synthesis inhibition counterscreen; in the data active = max response mostly above about 13%, no sharp cut-off; inactive = mostly below about 14%; also: read at 38.3 µM for the half of the compounds with a filed dose; 0% is about no effect
Pf growth 48h: Primary qHTS for delayed death inhibitors of the malarial parasite plastid, 48 hour incubation; P. falciparum luciferase growth in erythrocytes, 48 h; Potency, µM (titrated, usually from 28.7 µM), for inactives: at the highest dose activity change, negative = inhibition, usual class: inhibitors; 310,000 tested, 5.9% active; also: potency is read from the fitted curve at half-maximal effect; % is scaled to controls: 0 for no effect and ±100 for the full control effect
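Erythrocytes infected with P. falciparum carrying an integrated firefly luciferase reporter (2% hematocrit, 0.1% parasitemia final) were exposed to compounds in RPMI 1640 with 0.5% Albumax at 37 C, 5% CO2. Growth inhibition was scored as reduced luminescence.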
NS1 inh: qHTS Assay for Inhibitors of Influenza NS1 Protein Function; Potency, µM (highest dose often 46.1 µM), for inactives: at the highest dose activity, positive = more growth; 270,000 tested, 0.4% active; calls by dose curve; also: potency is read from the fitted curve at half-maximal effect; actives are rising curves; nearly all actives have a fitted effect of over 50% in size
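Read-out: OD600 growth recovery of NS1-expressing budding yeast. Cells grown overnight at 30C in -URA glucose medium, washed, resuspended and diluted 1:100 in 2% galactose assay medium, pH 6.0. Same strain lacking NS1 served as positive control.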
* marks the source's active call; other numbers are inactive results; ? = inconclusive; . = no result shown; + = active, no number; [ ] = dose if it differs, or a comment. Unless noted, calls follow the shape of the dose curve; as a rule, active = well fitted inhibition curve with a large enough effect; inconclusive = small, poorly fitted or top-dose-only effect, or another doubt; inactive = no such curve, though single readings can be large or run the other way.

SMILES	Pf growth 96h	Shiga toxin inh	CHX counter	Pf growth 48h	NS1 inh
O=C(COc1ncnc2sccc12)Nc1cccc(S(=O)(=O)N2CCCC2)c1	?	16	-2	?	3%
CC(Sc1nnc(C2CC2)n1C1CC1)C(=O)NC1(C#N)CCCCC1 (centres undefined)	-3%	.	.	2%	.
CCCCC(CCC(=O)Nc1nccs1)C(=O)O (centres undefined)	.	13	-2	5%	-3%
CCOC(=O)c1c(S(=O)(=O)N2CCCC(C(=O)Nc3ncccc3C)C2)c(C)n(C)c1C (centres undefined)	12µM*	1	16	5%	?
CCn1ccnc1CN1CCc2c([nH]c3ccccc23)C1C1CCCCC1 (centres undefined)	-17%	-2	1	?	-5%
COc1ccc(OC)c(S(=O)(=O)Nc2c(C)n(C)n(-c3ccccc3)c2=O)c1	15µM*	-7	1	-7%	9%
CCCCCCSc1ccc([C@H]2N[C@@](Cc3ccccc3)(C(=O)OC)[C@H]3C(=O)N(C)C(=O)[C@@H]23)cc1OC	2.3µM*	.	.	3.3µM*	.
CN(C)c1ccc(/C=C/c2ccc3ccccc3n2)cc1	?	-19	-5	-51%	-7%
CN(C)/C=N/C(=S)Nc1ccccc1	30%	88	19*	28%	9%
CCOc1ccccc1NC(=O)CN(c1ccc(Cl)cc1)S(C)(=O)=O	?	-8	-3	-17%	23%
Cc1ccc(NC(=O)COc2nsnc2N2CCOCC2)cc1Cl	22%	22	-2	14%	-3%
CCSc1nnc(-c2ccc(S(=O)(=O)N3CCOCC3)cc2)n1C	?	-4	-3	-25%	7%
CCC1(c2ccccc2)NC(=O)N(CC(=O)NNC(=O)c2ccoc2C)C1=O (centres undefined)	20%	.	.	26%	.
O=C(c1cccc(-c2nnc(-c3ccccc3)o2)c1)N1CCCCCC1	.	102*	37*	-9%	-61%
CCC(=O)Nc1ccc2oc(-c3cccc(C)c3)nc2c1	19%	+	35*	40%	-30%
CCOc1ccccc1NC(=O)c1csc(C)c1C	17%	33	11	28%	-38%
COc1cc(/C=C/c2cc(C(=O)O)c3ccccc3n2)cc(OC)c1O	16%	3	2	-4%	7%
COc1cccc(C(=O)Nc2nnc(SCC(=O)Nc3ccc(NC(C)=O)cc3)s2)c1	134%	31	14	67%	-14%
CCOc1cc(/C=C(\C#N)C(=O)Nc2cccc(C(=O)O)c2)cc(Br)c1OC(=O)c1ccc(OC)cc1	34%	31*	11	0%	-1%
COc1ccccc1C(=O)NC(=O)OCCn1c(C)cnc1[N+](=O)[O-]	9.3µM*	-11	10	-11%	.
c1ccc(CCNc2ncnc3scc(C4COc5ccccc5O4)c23)cc1 (centres undefined)	15µM*	-4	-3	.	9%
O=C(Nc1ccncc1)Nc1ccc(F)c(Cl)c1	20%	30	15	3.3µM*	3%
CCCCC1(Cc2ccc(OC)c([N+](=O)[O-])c2)C(=O)N(c2ccccc2)N(c2ccccc2)C1=O	?	-10	-1	1.5µM*	9%
c1ccc2c(c1)nnn2-c1ncnc2sccc12	-22%	62*	34*	258%	.
CCOC(=O)C1=C(COC(=O)/C=C/c2ccccc2Cl)NC(=O)NC1C (centres undefined)	10%	56*	49*	11%	-38%
SMILES	Pf growth 96h	Shiga toxin inh	CHX counter	Pf growth 48h	NS1 inh
O=C(c1ccco1)N1CCN(CC(O)COc2ccc3oc4ccccc4c3c2)CC1 (centres undefined)	32%	19	-2	35%	-38%
O=C(NC1CCCc2c1cnn2-c1ccccc1F)c1ccccc1N1CCOCC1 (centres undefined)	-17%	22	10	?	-39%
Nc1cc2c(cc1C(=O)c1cccc(Br)c1)OCCO2	30%	9	-2	19%	-2%
CC(=O)Nc1ccc(S(=O)(=O)N(Cc2ccco2)CC2CCCO2)cc1 (centres undefined)	38%	13	-3	-27%	2%
COc1ccc(C(=O)Nc2ccccc2C(=O)Nc2ccccc2C(=O)O)cc1	-69%	.	29*	-2%	-70%
CCN(CC)CCCN=Cc1c(O)n(-c2cccc(C)c2)c(=O)c2ccccc12	19%	-11	-2	-6%	0%
c1ccc(-n2cnc3ccccc32)nc1	-9%	13	11	18%	-4%
COc1ccc(Br)c(C(=O)Nc2ccc(F)cc2)c1	37%	29	9	38%	-4%
CSc1ccc(CNc2ccc(Cl)cc2)cc1	137%	79*	27*	60%	0%
CSc1cc(/C=N/O)c(SC)s1	23%	2	-1	-4%	-1%
Cc1ccccc1Nc1nc(-c2sc(NC(=O)c3ccc([N+](=O)[O-])cc3)nc2C)cs1	13µM*	39	16*	?	6%
CC(CC(=O)OCC(=O)NCc1ccc(Cl)cc1)c1ccccc1 (centres undefined)	-25%	.	.	?	.
COc1ccc(SCC(c2ccccc2)N2CCN(CC(C)C)CCC2=O)cc1 (centres undefined)	.	-5	9	.	.
O=C(CCC(=O)Nc1ccccc1)N/N=C/c1ccc2c(c1)OCO2	-23%	71*	40*	5%	-8%
S=C(Nc1cccnc1)NC1CC2CCC1C2 (centres undefined)	?	11	1	?	13%
CCCCN(C(=O)C1CSC2(C)CCC(=O)N12)c1c(N)n(CC(C)C)c(=O)[nH]c1=O (centres undefined)	-9%	.	.	?	.
COc1ccc(OCC(=O)Nc2ccccc2N2CCCCC2)cc1	-22%	-4	-3	?	-42%
CCc1ccc(-c2csc3ncn(CC(=O)NCc4ccco4)c(=O)c23)cc1	-13%	30*	15*	?	?
CC(CC(=O)Nc1nc2ccccc2[nH]1)c1ccccc1 (centres undefined)	.	84*	46*	99%	-4%
C=CCOc1cccc(C2C(C(=O)c3ccco3)=C(O)C(=O)N2Cc2ccncc2)c1 (centres undefined)	58%	40*	29*	17%	-5%
CCOc1ccc(CCNC(=O)COC(=O)c2ccc(S(=O)(=O)N3CCCC3)cc2)cc1OCC	-2%	.	.	?	.
COCCCNC(=O)C1CCC(CNS(=O)(=O)c2ccc(C)cc2)CC1 (centres undefined)	77%[5.75 µM]	16	5	10µM*	.
CCOc1ccccc1NC(=O)NNS(=O)(=O)c1ccc([N+](=O)[O-])cc1	0%	-3	-1	-6%	9%
CCN(CC)c1ccc(NC(=S)NCC2CCCO2)cc1 (centres undefined)	?	101*	28*	-21%	-4%
